For 35 compounds, Potency results are on record in PubChem BioAssay (NCATS).

Values joined by “and” are separate entries in the source; they are usually repeats but may differ in a detail not shown here. Equal entries are not always repeated. Records with an inconclusive call do not appear. Where a call stands in place of a potency, no number is given. The source holds several records for some structures; these can differ, active in one and inactive in another. Active and inactive are the calls of the source. Calls follow the shape of the dose curve; as a rule, active = well fitted inhibition curve with a large enough effect; inconclusive = small, poorly fitted or top-dose-only effect; inactive = flat fitted curve, though single readings scatter.
Potency is read from the fitted curve at half-maximal effect.

For the first assay, the system named is MCC-26. Description: qHTS assay to identify novel small-molecules to repurpose for Merkel cell carcinoma treatment (AID 1296009). Also: nearly all actives have a fitted effect of over 60% in size. The following applies: MCC and control cell lines, CellTiter-Glo viability, 72 h; series mostly up to 46 µM. In a few lines:
(§1)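 Cell viability measured by CellTiter-Glo following 72 hr compound treatment at 37 degree celsius, with NPC and MIPE libraries tested in 8- and 11-point concentration series.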
For `COc1ccc(-c2ccc3cc(C(=O)O)ccc3c2)cc1C12CC3CC(CC(C3)C1)C2`, the Potency entry is “inactive”. Still for that read-out and setting: the entry for `CCOC(=O)c1ccc(OC(=O)CCCCCN=C(N)N)cc1` is “inactive”; for `O=S(=O)(c1cccc2cnccc12)N1CCCNCC1` it is “inactive”.

As for `CNC1CCCN(c2c(F)cc3c(=O)c(C(=O)O)cn(C4CC4)c3c2OC)C1` (centres undefined), the Potency entry was “inactive”.

A further assay has as its system MKL-1. Described as above. The following applies: MCC and control cell lines, CellTiter-Glo viability, 72 h; series mostly up to 46 µM. The gist of the method: as §1
As for `CCCN[C@H]1CCc2nc(N)sc2C1`, the Potency entry is “inactive”. Same read-out and setting: the entry for `CCOCC(O)COc1ccc(NC(=O)CC[S+](C)C)cc1` (centres undefined) is “inactive”; for `COc1cc(NS(=O)(=O)c2ccc(N)cc2)nc(OC)n1` it is “inactive”.

For the compound `O=C(N[C@H](CO)[C@H](O)c1ccc([N+](=O)[O-])cc1)C(Cl)Cl`, the Potency result is “inactive”. The same measure, in the same setting: next, `CCCc1cc(C(N)=S)ccn1`: “inactive”.

As for `O=C(O)c1cn(C2CC2)c2cc(N3CCNCC3)c(F)cc2c1=O`, the Potency entry is “inactive”. Still for that read-out and setting: the entry for `O=C(O)CCn1c2c(c3ccccc31)C[C@H](NS(=O)(=O)c1ccc(F)cc1)CC2` is “inactive”; for `Cc1noc(NS(=O)(=O)c2ccc(N)cc2)c1C` it is “inactive”. For the compound `CCn1cc(C(=O)O)c(=O)c2cc(F)c(N3CCN(C)CC3)cc21`, the Potency entry is “inactive”. Still for that read-out and setting: next, `O=C(O)CSCC(=O)NC1CCSC1=O` (centres undefined): “inactive”; `CN(C)CCc1c[nH]c2ccc(CS(=O)(=O)N3CCCC3)cc12`: “inactive”. The same measure, in the same setting: next, `CO[C@@H]1[C@@H](OC(N)=O)[C@@H](O)[C@H](Oc2ccc3c(O)c(NC(=O)c4ccc(O)c(CC=C(C)C)c4)c(=O)oc3c2C)OC1(C)C`: “inactive”; `CCOc1cc(N)c(Cl)cc1C(=O)NCC1CN(Cc2ccc(F)cc2)CCO1` (centres undefined): “inactive”.

`CCC(=O)O[C@]1(C(=O)SCF)[C@H](C)C[C@H]2[C@@H]3C[C@H](F)C4=CC(=O)C=C[C@]4(C)[C@@]3(F)[C@@H](O)C[C@@]21C`: the Potency result is “inactive”. The same measure, in the same setting: next, `Cc1oc(=O)oc1CN1CCN(c2cc3c(cc2F)c(=O)c(C(=O)O)c2n3C(C)S2)CC1` (centres undefined): “inactive”; `NC1(c2ccc(-c3nc4ccn5c(=O)[nH]nc5c4cc3-c3ccccc3)cc2)CCC1`: 20.9 µM (active); `C[C@@H](CN1CC(=O)NC(=O)C1)N1CC(=O)NC(=O)C1`: “inactive and 5.9 µM (active)”.

Regarding `OC(Cn1cncn1)(Cn1cncn1)c1ccc(F)cc1F`, the Potency entry is “inactive”. Same read-out and setting: the entry for `O=NN(CCCl)C(=O)NC1CCCCC1` is “inactive”; for `Clc1ccccc1CN1CCc2sccc2C1` it is “inactive”. The same measure, in the same setting: the entry for `Cn1c(=O)c2c(ncn2CC(O)CO)n(C)c1=O` (centres undefined) is “inactive”; for `Cc1cccc(N(C)C(=S)Oc2ccc3ccccc3c2)c1` it is “inactive”.

Regarding `CN(CCOc1ccc(CC2SC(=O)NC2=O)cc1)c1ccccn1` (centres undefined), the Potency result was “inactive”. `COC(c1ccccc1)(c1ccccc1)[C@H](Oc1nc(C)cc(C)n1)C(=O)O`: the Potency result was “inactive”. The same measure, in the same setting: the entry for `CCc1cc(C(N)=S)ccn1` is “inactive”.

As to `COCCCOc1cc(C[C@@H](C[C@H](N)[C@@H](O)C[C@H](C(=O)NCC(C)(C)C(N)=O)C(C)C)C(C)C)ccc1OC`, the Potency entry is “inactive”.

On to `CCN(C)C(=O)Oc1cccc([C@H](C)N(C)C)c1`, for which the Potency result is “inactive”. On the same count and under the same terms, next, `CCn1cc(C(=O)O)c(=O)c2cc(F)c(N3CCNCC3)nc21`: “inactive”; `CC[C@H](NC(C)C)[C@H](O)c1ccc(O)c2[nH]c(=O)ccc12`: “inactive”. Turning to `CC(C)OC(=O)C(C(=O)OC(C)C)=C1SC=CS1`, the Potency result is “inactive”. Still for that read-out and setting: the entry for `COc1ccc(-c2ccc3cc(C(=O)O)ccc3c2)cc1C12CC3CC(CC(C3)C1)C2` is “inactive”. With `CCOC(=O)c1ccc(OC(=O)CCCCCN=C(N)N)cc1`, the Potency entry was “inactive”. As to `O=S(=O)(c1cccc2cnccc12)N1CCCNCC1`, the Potency result is “inactive”. On the same count and under the same terms, the entry for `CNC1CCCN(c2c(F)cc3c(=O)c(C(=O)O)cn(C4CC4)c3c2OC)C1` (centres undefined) is “inactive”.

With `COc1ccc2c(c1)c(CC(=O)OCC(=O)O)c(C)n2C(=O)c1ccc(Cl)cc1`, the Potency entry is “inactive”.
